GLP1R inv ag: GLP-1 receptor (human) inverse agonism. HEK293 GLP-1R CRE-luciferase, luminescence, 24 h; GLP-1R form is constitutively active. Potency, µM (series often up to 38.3 µM), for the others: top-dose activity change, negative = inhibition, usual class: inhibitors. actives 1.6% (n = 410,000). AID 624417; also: % is scaled to controls: 0 for no effect and ±100 for the full control effect; nearly all actives have a fitted effect of over 55% in size
Target sequence (P43220 whole entry, looked up): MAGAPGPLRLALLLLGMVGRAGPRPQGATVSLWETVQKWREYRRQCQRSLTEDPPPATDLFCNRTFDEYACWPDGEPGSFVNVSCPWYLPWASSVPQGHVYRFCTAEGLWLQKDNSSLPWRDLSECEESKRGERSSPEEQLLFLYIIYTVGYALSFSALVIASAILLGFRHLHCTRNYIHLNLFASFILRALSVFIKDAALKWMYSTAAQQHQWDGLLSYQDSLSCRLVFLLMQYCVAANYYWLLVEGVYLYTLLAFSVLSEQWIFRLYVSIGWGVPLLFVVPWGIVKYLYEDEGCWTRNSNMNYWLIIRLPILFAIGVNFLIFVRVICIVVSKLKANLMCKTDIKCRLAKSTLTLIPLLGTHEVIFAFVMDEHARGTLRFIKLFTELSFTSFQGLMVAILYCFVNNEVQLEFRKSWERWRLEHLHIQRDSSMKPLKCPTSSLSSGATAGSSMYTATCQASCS
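Readout was luciferase luminescence, measured 12 min after detection reagent at room temperature. Beforehand, GLP-1R reporter HEK293 cells had sat 12 h, then received compounds for 24 hr at 37 deg C.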
Gal4-VP16 FLuc: counter-screen for ROR gamma inhibitors: Gal4-VP16 reporter. AID 2546. Drosophila S2 Gal4-VP16 UAS-luciferase, luminescence, 20 h. actives 3.5% (n = 310,000). Potency, µM (series often up to 53.6 µM), for the others: top-dose activity, negative = inhibition, usual class: inhibitors;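 also: Gal4-VP16 expression switched on by copper sulfate through the metallothionein promoter; % is scaled to controls: 0 for no effect and ±100 for the full control effect; nearly all actives have a fitted effect of over 50% in size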
GLP1R cytotox: cytotoxicity in counter-screen for GLP-1R inverse agonists; AID 624418; Potency, µM (highest dose often 38.3 µM), for inactives: at the highest dose activity change, negative = inhibition, hits mostly inhibitors; HEK293 cAMP-luciferase reporter cells, luminescence, 24 h; actives 0.13% (n = 410,000);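 also: loss of luciferase light is scored as toxicity; % is scaled to controls: 0 for no effect and ±100 for the full control effect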
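Luminescence readout: signal drop marks cytotoxicity. Plated cells grew 12 h at 37 °C, 5% CO2, received 23 nL compound for 24 h, then got luciferase reagent, read after 12 min at RT.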
RORgamma inh: blocks mouse ROR gamma transcriptional activity. P51450. Drosophila S2 Gal4-RORgamma UAS-luciferase reporter, 20 h. Potency, µM (doses to about 53.6 µM), for inactives: at the highest dose activity change, negative = inhibition, hits mostly inhibitors. actives 5.4% (n = 310,000); also: % is scaled to controls: 0 for no effect and ±100 for the full control effect; nearly all actives have a fitted effect of over 60% in size
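Drosophila S2 cells stably expressing Gal4-DBD/mouse RORγ fusion under metallothionein promoter plus UAS-luciferase; compound 1 h, then 700 uM CuSO4 induction for 20 h at ambient temperature; inhibition read as reduced luminescence.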
GLP-1R agonist: agonists of human GLP-1 receptor | P43220 | HEK293 GLP-1R CRE-luciferase, luminescence, 4-6 h; cells express a hypersensitive GLP-1R form | Potency, µM (highest dose often 45.6 µM), for inactives: at the highest dose activation, hits mostly activators | actives 0.007% (n = 380,000) | AID 624172; also: % of control where 0% means no effect
* hit, by the source's call; ? = inconclusive; . = no result shown; [ ] = remark or other dose. An excerpt weighted towards active compounds, which were near 5.9% of everything screened. Calls follow the shape of the dose curve; as a rule, active = well fitted curve in the direction sought with a large enough effect; inconclusive = small, poorly fitted or top-dose-only effect, or another doubt; inactive = no such curve, though single readings can be large; an effect the other way counts as inactive or inconclusive. Potency is read from the fitted curve at half-maximal effect.

SMILES	GLP1R inv ag	Gal4-VP16 FLuc	GLP1R cytotox	RORgamma inh	GLP-1R agonist
COCCNC(=S)N1CCC(C(=O)c2ccc(Cl)cc2)CC1	?	.	-5.6%	.	11.4%
COc1ccc(NS(=O)(=O)c2ccc(NC(=O)c3ccc(N(C)S(C)(=O)=O)cc3)cc2)c(OC)c1	5.6%	11.2µM*	4.2%	?	-7.8%
COc1ccc2nc(Nc3sc4c(c3C(N)=O)CCCC4)sc2c1	1.4%	3.55µM*	-17.2%	1.41µM*	2.0%
CC(C)CN1CC(=O)N2C(c3ccccc3)c3[nH]c4ccccc4c3C[C@H]2C1=O (some centres not stated)	10µM*	-9.1%	-11.2%	5.5%	2.9%
O=C(NCCCN1CCOCC1)c1ccc2c(c1)N(Cc1ccccc1)C(=O)c1ccccc1S2	?	4.9%	-10.8%	-3.7%	-6.2%
CN(Cc1c(C(=O)N/N=C/c2cccs2)nnn1-c1nonc1N)c1ccccc1	?	?	-7.2%	5.62µM*	-0.7%
Cc1cccc(CNc2nc(-c3ccccc3CN(C)C)nc3ccccc23)c1	.	?	.	22.4µM*	.
CC(C)c1nnc(NC(=O)CC(=O)Nc2ccccc2C(=O)O)s1	?	?	67.9%	11.2µM*	-27.4%
O=C(CSc1nnc(-c2cccnc2)o1)c1cc2ccccc2oc1=O	2.3%	3.98µM*	6.3%	?	-19.0%
CN(C)c1ncc2nc(-c3cc(F)cc(F)c3)c(=O)n(Cc3cccs3)c2n1	.	-4.9%	.	-32.6%	.
COC(=O)C1=C(C)N(C)C(=S)NC1c1c(OC)ccc2ccccc12 (configuration not stated)	-2.0%[0.307 µM]	?	2.7%[0.307 µM]	7.94µM*	-2.1%
Cc1nc(N2CCOCC2)c2nc(-c3ccccc3)n(CC3CCN(C)CC3)c2n1	.	-12.1%	.	-6.8%	.
CN(C)CC[C@H](c1ccc(Br)cc1)c1ccccn1	.	4.9%[17 µM]	.	-16.3%[16.9 µM]	.
S=C(NCCc1ccccn1)NC1CC2CCC1C2 (configuration not stated)	1.2%	?	-2.4%	6.31µM*	3.5%
COc1cccc([C@@H]2Oc3ccc(Br)cc3C(=O)[C@H]2OC(=O)NS(=O)(=O)c2ccc(F)cc2)c1	.	3.7%	.	-15.2%	.
CCNC(=S)N/N=C(\C)c1ccc2c(c1)OCCO2	?	7.08µM*	?	2.82µM*	1.5%
Cc1cc2c(cc1C)CSC(c1ccccc1O)SC2	-40.8%	-18.0%	-16.7%	-25.0%	-7.6%
CCn1c(=O)c(C(=O)NCc2ccccc2OC)c(O)c2ccccc21	1.3%	?	-1.5%	-30.1%	-2.0%
CCOc1ccc(C(=O)NCC(c2ccco2)S(=O)(=O)c2cccs2)cc1 (configuration not stated)	-10.9%	.	-1.8%	.	.
COC(=O)[C@@]1(Cc2ccc(OC)cc2)[C@@H]2C(=CC(=O)[C@H]2CC(=O)C(=O)N2CCCC2)CN1C(=O)c1ccccc1	?	3.98µM*	12.2%	?	-3.2%
CCC(=O)N/C(N)=N/c1nc2ccccc2o1	-12.8%	?	-9.9%	12.6µM*	6.7%
Cc1ccc(C(=O)NNC(=O)C2CCN(c3ncccn3)CC2)cc1	7.9%	1.8%	-0.7%	7.5%	2.1%
O=C(COC(=O)c1n[nH]c2ccccc12)Nc1cccc(S(=O)(=O)N2CCOCC2)c1	-13.5%	-0.7%[10 µM]	6.8%	?	4.2%
O=C(O)C1C2C=CC(C2)C1C(=O)NCc1ccc2c(c1)OCO2 (configuration not stated)	3.1%	-4.6%	-6.9%	-20.0%	-0.5%
Nc1c(C(=O)Nc2ccccc2)nnn1-c1ccc2c(c1)OCCO2	?	?	?	10µM*	5.5%
SMILES	GLP1R inv ag	Gal4-VP16 FLuc	GLP1R cytotox	RORgamma inh	GLP-1R agonist
COc1ccccc1NC(=S)NCc1ccccc1	-16.3%	?	-10.2%	14.1µM*	31.8%
COC(=O)C/C=C\[C@H](C)[C@H](CO)NS(=O)(=O)c1ccc(C)cc1	.	3.5%[10 µM]	.	-22.3%[10 µM]	.
O=C(CCCn1c(=O)c2cccn2c2ccc(F)cc21)NCc1ccc(Cl)cc1	2.8%	.	-10.0%	.	.
Cc1ccc(C)c(CN2C(=O)c3ccccc3S(=O)(=O)c3ccc(C(=O)N4CCOCC4)cc32)c1	-31.5%	.	-9.7%	.	.
O=C(Nc1nnc(-c2ccc(Cl)cc2)o1)c1ccc(N2C(=O)CCC2=O)cc1	8.5%	2.82µM*	13.1%	1.12µM*	-7.8%
C=C(C)Cn1c(-c2ccncc2)n[nH]c1=S	9.9%	-14.9%	14.9%	12.6µM*	1.6%
COc1ccc(-c2cc(-c3ccccc3)n[nH]2)c(O)c1	?	-3.4%[10 µM]	-6.6%	3.98µM*	14.1%
Cc1ccc(-c2cc(-c3ccccc3[N+](=O)[O-])[nH]n2)c(O)c1	0.0%	?	-23.9%	17.8µM*	1.6%
Cc1ccc(Cn2c(C(C)Nc3nc(-c4ccc(F)cc4)cs3)nc3cc(Cl)c(Cl)cc32)cc1 (configuration not stated)	11.2µM*	.	-24.1%	.	-6.4%
CCOc1cc(NC(=S)Nc2ccccc2)c(OCC)cc1NC(=O)c1ccc(OC)cc1	-0.2%	11.2µM*	-17.1%	3.98µM*	7.0%
CCc1cccc(C)c1NC(=O)Cn1nnc(-c2nc(-c3ccccc3F)no2)c1N	0.7%	.	1.0%	.	.
O=C1C(=C(c2ccccc2)c2ccccc2)Nc2ccccc21	3.16µM*	13.9%	?	12.9%	1.5%
COc1ccc(C(=O)NC(=S)NC(C)(C)C)cc1Br	?	7.94µM*	?	2µM*	5.7%
COc1ccc(-c2ccc(-c3noc(-c4cccc(OC)c4)n3)c(OC)n2)cc1	0.0%	?	0.4%	0.355µM*	-5.5%
CN(C)c1ncc2nc(-c3ccccc3)c(=O)n(CCc3ccccc3)c2n1	.	5.0%	.	-5.9%	.
COc1ccc(/C=N/Nc2nc(N3CCCC3)nc(N3CCCC3)n2)cc1	-20.7%	?	6.1%	5.01µM*	-0.2%
COC(=O)c1ccc(Cn2c(=O)cc(C(F)(F)F)c3c(C)nn(C)c32)cc1	14.1%	.	5.0%	.	.
CCN(Cc1ccccc1)C(=O)C1CCN(c2ncnc3c2nc2n3CCCCC2)CC1	-10.8%	-13.9%	-9.8%	20.9%	12.8%
Cc1cc(NCCCn2ccnc2)n2nc(C)c(-c3ccccc3)c2n1	111.1%	14.2%	-2.2%	18.9%	?
COc1cc2ccccc2cc1C(=O)N(CCN(C)C)c1nc2ccc(C)cc2s1	3.98µM*	-11.4%	-13.6%	-21.7%	5.6%
CCc1nnc(NC(=O)CSc2nnc(COc3ccccc3C)o2)s1	-14.8%	?	-26.1%	11.2µM*	-5.1%
COc1ccc(CNCCC(c2ccc(OC(C)C)cc2)c2ccccc2OC)cc1 (configuration not stated)	5.62µM*	?	?	?	-0.4%
